# Source: the OligoGym collection
# Target: YPEL3
# Assay: pooled miR-30 sensor sort-seq; sequence = guide strand
# Conditions: shRNA
# Further: reference of the scale not given here.
row,Sequence,sensor-assay potency score (higher = more potent)
1,ACAATCATCCAAGTAGGCCTGA,0.225
2,TCTTGCAGTTCTCGCAGTGGAT,-1.02
3,TTGAGTTCAATGATGTACTTCC,0.797
4,TTCCCCTCTTTGTACTTCTGGC,-0.928
5,TTTGAAATCCGCACCATGGCGG,-0.368
6,TTCTCGCAGTGGATGTCGGCGA,-0.367
7,ATATACAGGAGCTAGATCCGTC,0.357
8,TTATGTACAAACGCTACAGAAC,-1.18
9,TATACCTCCGGTGACAATCATC,-1.49
10,TTCAATGATGTACTTCCCCTCT,-0.135
11,TTGTACTTCTGGCTGCTCTCAA,0.24
12,TTGGAGATGAGGTCGTCGTGGT,0.122
